# The source made the active and inactive calls.
# How the values were obtained:
# [1] = tested on: Wnt5a (protein binding on small-molecule microarray); test: Wnt5a binders on small-molecule microarray, primary screen, biophysical, 635/667 nm fluorescence (AID 1142); settings: 635 nm fluorescence, higher = more signal;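 further: fluorescence read at 667 nm with signal to noise per printed feature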
# [2] = cell viability in Huh7 cells, primary screen, cytotoxicity control for HCV replication inhibitor project, CellTiter-Glo luminescence, basal, 48 h (AID 1143); settings: Huh7 HCV replicon, higher = more signal, called active from +8 up or from −8 down;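 further: Huh7 hepatoma cells carrying a hepatitis C replication reporter with no stimulus; test concentration not given here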
# [3] = CREB reporter modulators without forskolin, primary screen, cell-based, PC12, CRE-LacZ reporter, unstimulated (AID 1145); settings: no forskolin, luminescence, 4.5 h, higher = more signal, called active from +8 up or from −8 down
# [4] = CREB reporter modulators under forskolin, primary screen, cell-based, PC12, CRE-LacZ reporter, forskolin-stimulated (AID 1146); settings: luminescence, 4.5 h, higher = more signal, called active from +8 up or from −8 down;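 further: PC12 cells with 6xCRE LacZ reporter stimulated by forskolin 10 µM; beta-galactosidase reporter signal reflecting CREB driven transcription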
# [5] = target: Streptavidin (Streptomyces avidinii) (UniProt P22629); test: streptavidin binders on small-molecule microarray, primary screen, artefact control for SMM compound annotation, biophysical, 635/667 nm fluorescence (AID 1147); settings: streptavidin binding, higher = more signal;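 further: signal reflects streptavidin binding to arrayed compounds as a control protein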
# [6] = small-molecule binders of probe aInhba, primary screen, biochemical, small-molecule microarray, 635/667 nm fluorescence (AID 1148); settings: higher = more signal;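 further: score merges 667nm spot fluorescence with signal-to-noise for antibody binding to printed compounds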
# Torsin-1A (Homo sapiens) [7] = target: Torsin-1A (Homo sapiens) (UniProt O14656); test: torsin A binders from cell lysate, primary screen, small-molecule microarray, wild-type, 635/667 nm (AID 1149); settings: COS7 hTOR1A-WT lysate, 635 nm fluorescence, higher = more signal
# Torsin-1A (Homo sapiens) [8] = target: Torsin-1A (Homo sapiens) (UniProt O14656); test: small-molecule binders of mutant TOR1A in lysate, primary screen, cell lysate, small-molecule microarray, COS7 lysate, 635/667 nm fluorescence (AID 1150); settings: COS7 hTOR1A mutant lysate, 635 nm fluorescence, higher = more signal;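 further: score pools 667 nm emission and signal to noise measuring lysate protein binding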
# [9] = tested on: Sonic hedgehog protein (Shh); test: small-molecule binders of Shh protein, primary screen, biochemical, small-molecule microarray, 635/667 nm fluorescence (AID 1151); settings: small-molecule microarray binding, 635 nm fluorescence; higher = more signal;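 further: Shh protein binding to compounds spotted on small-molecule microarray slides; score combines spot fluorescence intensity with signal-to-noise across triplicate slides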
# [10] = E. coli DRC41 culture turbidity changes, primary screen, E. coli filamentation inducer project, strain DRC41, OD650, 48 h (AID 1152);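 further: E. coli MC1000 strain DRC41 lacking acrAB efflux pump and sulA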; settings: E. coli DRC41 (acrAB sulA), higher = more signal, called active from +8 up or from −8 down
# [11] = small-molecule binders of probe aLefty1, primary screen, biochemical, small-molecule microarray, 635/667 nm fluorescence (AID 1153); settings: higher = more signal;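 further: score merges spot fluorescence with signal-to-noise ratio from the scanned slide images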
# [12] = PSAC antagonists in infected red cells, primary screen, cell-based, P. falciparum Indochina, OD700, 1 h (AID 1154); settings: P. falciparum Indochina infected RBC osmotic lysis, higher = more signal, called active from +8 up or from −8 down
# [13] = PSAC antagonists in infected red cells, primary screen, cell-based, P. falciparum Indochina, OD700, 2 h (AID 1155);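 further: lysis reports solute entry through the parasite surface anion channel PSAC; channel blockers reduce lysis of infected cells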; settings: P. falciparum Indochina infected erythrocytes, osmotic lysis OD700; higher = more signal, called active from +8 up or from −8 down
# [14] = osmotic lysis modulators in infected erythrocytes, primary screen, PSAC antagonist project, cell-based, P. falciparum Indochina, OD700, 3 h (AID 1156); settings: higher = more signal, called active from +8 up or from −8 down
# [15] = PSAC antagonists in infected red cells, primary screen, cell-based, P. falciparum Indochina, OD700, 18 h (AID 1157); settings: P. falciparum Indochina infected erythrocytes, osmotic lysis OD700, 18 h; higher = more signal, called active from +8 up or from −8 down
# [16] = modulators of S6 phosphorylation in cells, primary screen, cell-based, A549, cytoblot, luminescence, serum-stimulated (AID 1158); settings: A549 phospho-S6 cytoblot, 5 h, higher = more signal;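 further: serum-stimulated A549 lung adenocarcinoma cells; signal is phosphorylated S6 detected by cytoblot immunostaining with HRP secondary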
# [17] = target: NADPH oxidase 2 (Homo sapiens) (UniProt P04839); test: NOX2-dependent H2O2 signal modulators, primary screen, NOX inhibitor project, cell-based, HEK293-NOX2, PMA-stimulated, Amplex Red fluorescence (AID 1159); settings: 45 min, higher = more signal, called active from +8 up or from −8 down; further: test concentration not given here
# [18] = target: NADPH oxidase 4 (Homo sapiens) (UniProt Q9NPH5); test: NOX4-dependent H2O2 signal modulators, primary screen, NOX inhibitor project, cell-based, HEK293-NOX4, tetracycline-induced, Amplex Red fluorescence (AID 1160); settings: 45 min, higher = more signal, called active from +8 up or from −8 down
# [19] = target: NADPH oxidase 5 (Homo sapiens) (UniProt Q96PH1); test: NOX5-dependent H2O2 signal modulators, primary screen, NOX inhibitor project, cell-based, HEK293-NOX5, Amplex Red fluorescence (AID 1161); settings: HEK293-NOX5, ionomycin, 45 min, higher = more signal
# [20] = A549 cell viability effects, profiling panel, calcein-AM fluorescence, 48 h, basal (AID 1162); settings: higher = more signal; further: test concentration not given here
# Chain of Streptavidin (Streptomyces avidinii) (P22629 whole entry, looked up): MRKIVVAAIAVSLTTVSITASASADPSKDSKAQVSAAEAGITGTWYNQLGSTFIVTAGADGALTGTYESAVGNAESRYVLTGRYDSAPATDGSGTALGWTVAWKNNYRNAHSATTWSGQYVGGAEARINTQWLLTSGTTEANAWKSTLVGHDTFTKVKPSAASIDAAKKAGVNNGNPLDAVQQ
# Chain of NADPH oxidase 5 (Homo sapiens) (Q96PH1 whole entry, looked up): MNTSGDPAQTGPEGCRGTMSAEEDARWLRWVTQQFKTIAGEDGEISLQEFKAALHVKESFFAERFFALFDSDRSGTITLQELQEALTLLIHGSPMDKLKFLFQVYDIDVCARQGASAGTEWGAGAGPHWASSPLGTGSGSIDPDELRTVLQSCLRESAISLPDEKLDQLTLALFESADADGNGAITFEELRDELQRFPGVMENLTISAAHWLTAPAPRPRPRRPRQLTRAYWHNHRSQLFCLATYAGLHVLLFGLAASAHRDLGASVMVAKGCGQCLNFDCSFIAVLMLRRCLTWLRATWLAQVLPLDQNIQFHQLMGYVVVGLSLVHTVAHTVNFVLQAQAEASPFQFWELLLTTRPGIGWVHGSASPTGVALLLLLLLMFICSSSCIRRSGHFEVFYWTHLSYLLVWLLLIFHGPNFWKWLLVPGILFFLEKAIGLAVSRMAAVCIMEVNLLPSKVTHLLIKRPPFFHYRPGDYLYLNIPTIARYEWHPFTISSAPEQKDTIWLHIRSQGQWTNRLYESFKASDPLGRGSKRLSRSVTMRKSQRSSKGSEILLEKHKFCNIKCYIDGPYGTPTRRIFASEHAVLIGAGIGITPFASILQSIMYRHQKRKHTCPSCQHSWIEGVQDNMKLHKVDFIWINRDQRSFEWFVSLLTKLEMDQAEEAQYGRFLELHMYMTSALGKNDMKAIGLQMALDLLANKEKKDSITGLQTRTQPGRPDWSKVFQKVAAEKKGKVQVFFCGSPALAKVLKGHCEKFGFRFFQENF
# Chain of Torsin-1A (Homo sapiens) (O14656 whole entry, looked up): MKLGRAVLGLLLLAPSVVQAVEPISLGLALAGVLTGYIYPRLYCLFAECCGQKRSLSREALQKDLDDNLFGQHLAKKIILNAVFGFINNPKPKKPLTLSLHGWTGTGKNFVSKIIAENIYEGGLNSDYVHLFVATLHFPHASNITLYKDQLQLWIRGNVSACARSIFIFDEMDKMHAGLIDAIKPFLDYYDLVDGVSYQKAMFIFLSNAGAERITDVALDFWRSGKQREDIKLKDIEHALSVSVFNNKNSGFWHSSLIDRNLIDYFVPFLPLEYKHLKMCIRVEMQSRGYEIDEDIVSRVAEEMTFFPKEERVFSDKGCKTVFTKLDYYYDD
# Chain of NADPH oxidase 2 (Homo sapiens) (P04839 whole entry, looked up): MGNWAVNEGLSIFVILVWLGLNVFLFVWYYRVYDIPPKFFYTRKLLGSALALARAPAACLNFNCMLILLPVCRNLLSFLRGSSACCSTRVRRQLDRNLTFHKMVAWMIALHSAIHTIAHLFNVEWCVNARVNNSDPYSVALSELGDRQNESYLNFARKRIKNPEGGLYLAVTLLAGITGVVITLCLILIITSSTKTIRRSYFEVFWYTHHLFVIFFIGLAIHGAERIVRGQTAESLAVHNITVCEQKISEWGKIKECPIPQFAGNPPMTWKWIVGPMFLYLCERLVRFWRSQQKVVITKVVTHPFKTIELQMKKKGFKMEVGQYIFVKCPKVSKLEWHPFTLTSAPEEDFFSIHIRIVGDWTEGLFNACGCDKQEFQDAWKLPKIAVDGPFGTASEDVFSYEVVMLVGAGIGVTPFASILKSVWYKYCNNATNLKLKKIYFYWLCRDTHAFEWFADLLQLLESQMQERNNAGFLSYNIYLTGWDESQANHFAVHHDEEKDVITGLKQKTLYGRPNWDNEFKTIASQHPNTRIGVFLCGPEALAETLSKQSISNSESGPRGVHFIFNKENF
# Chain of NADPH oxidase 4 (Homo sapiens) (Q9NPH5 whole entry, looked up): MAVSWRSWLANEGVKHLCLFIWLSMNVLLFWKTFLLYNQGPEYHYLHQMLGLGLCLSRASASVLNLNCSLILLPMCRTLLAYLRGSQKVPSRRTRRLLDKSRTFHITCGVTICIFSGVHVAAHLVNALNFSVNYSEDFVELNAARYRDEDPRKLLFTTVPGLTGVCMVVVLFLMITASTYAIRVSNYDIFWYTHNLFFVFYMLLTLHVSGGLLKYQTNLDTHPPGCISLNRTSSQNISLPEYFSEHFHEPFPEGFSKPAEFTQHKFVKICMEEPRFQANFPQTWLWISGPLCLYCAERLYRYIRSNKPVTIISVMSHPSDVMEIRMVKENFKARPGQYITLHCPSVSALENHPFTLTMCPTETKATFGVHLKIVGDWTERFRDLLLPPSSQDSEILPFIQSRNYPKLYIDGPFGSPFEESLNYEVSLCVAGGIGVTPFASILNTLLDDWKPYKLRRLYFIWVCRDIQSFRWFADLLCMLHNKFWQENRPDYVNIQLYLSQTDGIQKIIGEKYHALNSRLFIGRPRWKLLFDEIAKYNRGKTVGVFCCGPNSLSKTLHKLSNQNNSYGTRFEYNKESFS
Structure (SMILES),composite z-score [1],z-score [2],z-score [3],z-score [4],composite z-score [5],composite z-score [6],composite z-score (Torsin-1A (Homo sapiens) [7]),composite z-score (Torsin-1A (Homo sapiens) [8]),composite z-score [9],z-score [10],composite z-score [11],z-score [12],z-score [13],z-score [14],z-score [15],z-score [16],z-score [17],z-score [18],z-score [19],z-score [20]
C=CCC(OC(C)=O)[C@@H]1[C@@H](N(Cc2cccc3ccccc23)C(=O)c2cccc3ccccc23)c2cc(OCCCO)ccc2N1C(=O)Cc1ccc(OC)cc1 (stereo not given in full),-0.0589,-3.55 (inactive),1.47 (inactive),-0.876 (inactive),0.228,-0.179,-0.0507,0.274,0.234,2.86 (inactive),0.0945,2.59 (inactive),-0.227 (inactive),-0.0889 (inactive),-0.618 (inactive),1.5,0.295 (inactive),-0.783 (inactive),1.46,0.725
CCCNC(=O)[C@@H]1c2ccccc2C(=O)N(Cc2cc(C(F)(F)F)cc(C(F)(F)F)c2)[C@H]1c1ccc(CO)cc1,0.311,-2.67 (inactive),0.649 (inactive),-1.13 (inactive),-0.555,-0.157,-0.0027,0.19,1,1.63 (inactive),0.233,3.17 (inactive),1.07 (inactive),-0.631 (inactive),0.77 (inactive),0.488,0.602 (inactive),-0.772 (inactive),0.69,1.16
COCCCNC(=O)[C@@]1(Cc2ccccc2CN=[N+]=[N-])COC(c2ccc(OCCCO)cc2)=N1,1.18,-3.41 (inactive),-0.94 (inactive),-2.58 (inactive),0.257,0.283,1.22,0.669,0.13,2.58 (inactive),0.961,26.7 (active),22 (active),3.17 (inactive),3.5 (inactive),0.989,-2.47 (inactive),-1.03 (inactive),-2.89,0.395
CC(C)C[C@@H]1NC(=O)[C@H]2C[C@@H](C(=O)NCCCC[N+](C)(C)C)[C@@H](c3cccc(OCCO)c3)N2C1=O,0.223,-1.01 (inactive),-0.26 (inactive),-1.21 (inactive),-0.429,-0.1,2.05,0.629,2.03,0.512 (inactive),-0.243,2.25 (inactive),-1.73 (inactive),-2.51 (inactive),-2.05 (inactive),0.251,-1.8 (inactive),-0.815 (inactive),-1.49,1.01
COc1ccc([Si](C)(C)[C@@H]2[C@@H](CCn3cc([C@H](O)c4ccccc4)nn3)O[C@]3(C(=O)N(C)c4c(Br)cc(C)cc43)[C@H]2C)cc1,0.17,-6.27 (inactive),8.24 (active),-1.37 (inactive),-0.541,0.0659,0.722,-0.0682,0.658,3.5 (inactive),-0.279,26.4 (active),15.1 (active),0.547 (inactive),0.083 (inactive),2.34,1.04 (inactive),0.593 (inactive),0.231,-1.72
CC(C)(C)OC(=O)CC[C@@]12N=C(c3ccc(OCCCO)cc3)O[C@@H]1c1ccccc1N(Cc1ccccc1)C2=O,0.215,-4.37 (inactive),1.6 (inactive),-1.25 (inactive),-0.0873,0.222,0.488,0.516,0.657,0.94 (inactive),0.659,28.5 (active),29 (active),3.86 (inactive),2.24 (inactive),0.497,1.56 (inactive),-0.266 (inactive),-1.38,-0.236
C=C(COC)/C(=C/C[C@H](OC(C)=O)c1ccc(CO)o1)c1cnc2ccccc2c1,0.251,-0.461 (inactive),0.844 (inactive),-1.08 (inactive),1.45,0.0173,1.21,1.42,2.15,1.23 (inactive),-0.145,3.78 (inactive),-1.35 (inactive),-0.148 (inactive),-2.05 (inactive),-0.198,2.33 (inactive),0.615 (inactive),0.915,0.283
CC(C)NC(=O)[C@@H]1c2ccccc2C(=O)N(Cc2cc(F)cc(C(F)(F)F)c2)[C@H]1c1ccc(CO)cc1,-0.0581,0.142 (inactive),-0.529 (inactive),-1.08 (inactive),-0.95,-0.329,-0.479,-0.0988,-0.72,1.39 (inactive),-0.113,2.06 (inactive),0.391 (inactive),1.47 (inactive),0.178 (inactive),0.161,0.146 (inactive),1.08 (inactive),0.949,1.48
CO[C@H]1O[C@H](CO)[C@@H](OC(=O)Nc2ccccc2)[C@H](OC(=O)Nc2ccccc2-c2ccccc2)[C@@H]1OC(=O)Nc1ccccc1-c1ccccc1,0.36,-5.22 (inactive),0.204 (inactive),-0.446 (inactive),1.44,0.329,1.17,0.806,2.03,1.33 (inactive),1.29,2.57 (inactive),0.116 (inactive),-0.358 (inactive),-2.03 (inactive),1.01,2.2 (inactive),0.697 (inactive),0.306,-1.01
O=c1n(-c2ccccc2)c(=O)n2n1CC(COc1ccccc1)=C1[C@@H](CCc3ccccc3)OB(O)C[C@@H]12,0.455,-1.84 (inactive),1.58 (inactive),-1.67 (inactive),0.117,0.0756,0.717,-0.0569,1.12,1.63 (inactive),-0.206,2.27 (inactive),-0.302 (inactive),0.622 (inactive),-1.31 (inactive),0.642,-0.513 (inactive),-0.0712 (inactive),-1.03,1.81
CCCNC(=O)[C@@]1(Sc2ccc(C)cc2)CC(=O)N(Cc2cc(C(F)(F)F)cc(C(F)(F)F)c2)[C@@H]1c1ccc(CO)cc1I,0.0758,-3.48 (inactive),0.0279 (inactive),-1.35 (inactive),-0.179,0.172,-0.365,0.0283,0.158,3.98 (inactive),0.114,2.98 (inactive),0.438 (inactive),-0.436 (inactive),-0.191 (inactive),4.1,1.32 (inactive),-1.29 (inactive),1.37,2.5
C=CCC(OC(C)=O)[C@@H]1[C@@H](N(Cc2ccc(-c3ccccc3)cc2)C(=O)c2ccc(-c3ccccc3)cc2)c2cc(OCCCO)ccc2N1C(=O)c1ccc(-c2ccccc2)cc1 (stereo not given in full),0.144,0.534 (inactive),-0.0247 (inactive),-0.426 (inactive),0.222,0.0439,0.276,0.0533,0.107,2.03 (inactive),-0.0088,0.568 (inactive),0.712 (inactive),-0.181 (inactive),0.0154 (inactive),0.531,0.844 (inactive),0.967 (inactive),1.17,0.444
C=CCC(OC(C)=O)[C@@H]1[C@@H](N(Cc2cc3ccccc3o2)C(=O)c2ccc(-c3ccccc3)cc2)c2cc(OCCCO)ccc2N1C(=O)c1ccc(-c2ccccc2)cc1 (stereo not given in full),0.0258,0.267 (inactive),0.6 (inactive),-0.625 (inactive),-0.0123,0.0497,-0.347,0.244,0.224,2.06 (inactive),0.0038,-0.0828 (inactive),0.179 (inactive),-0.0582 (inactive),-0.0337 (inactive),0.436,0.989 (inactive),-1.13 (inactive),0.786,0.0525
O=C(O)[C@H]1C[C@H]2C(=O)N[C@@H](Cc3ccccc3)C(=O)N2[C@H]1c1ccc(O)cc1,0.0525,-0.423 (inactive),0.826 (inactive),-0.83 (inactive),-0.0681,0.0228,0.563,0.458,1.24,0.763 (inactive),-0.0162,2.03 (inactive),-0.0251 (inactive),-7.14 (inactive),-0.139 (inactive),0.432,1.53 (inactive),1.42 (inactive),2.01,-0.315
COC(=O)C(CC#Cc1ccc2c(c1)[C@]1(C(=O)N2)[C@H](c2ccccc2OCCO)N2[C@H](c3ccccc3)[C@H](c3ccccc3)OC(=O)[C@H]2[C@@H]1C(=O)N1CCCCCCC1)C(=O)OC,2.33,-2.45 (inactive),0.212 (inactive),-0.706 (inactive),3.71,2.15,2.87,3.23,1.32,1.02 (inactive),2.82,0.867 (inactive),0.71 (inactive),0.776 (inactive),0.51 (inactive),0.67,0.797 (inactive),0.68 (inactive),2.04,0.447
COc1ccc([Si](C)(C)[C@H]2[C@H](CC(=O)N3Cc4ccccc4C[C@H]3CO)O[C@@]3(C(=O)N(Cc4cccc(N5C(=O)COc6ccccc65)c4)c4ccccc43)[C@@H]2C)cc1,0.283,-3.87 (inactive),3.47 (inactive),-1.86 (inactive),0.22,-0.0986,0.562,0.212,2,0.578 (inactive),-0.0035,3.46 (inactive),1.76 (inactive),1.69 (inactive),1.04 (inactive),0.0515,-1.37 (inactive),-0.307 (inactive),-2.34,0.486
O=C1c2ccccc2[C@](Cc2ccccc2I)(C(=O)O)[C@H](c2ccc(CO)cc2)N1Cc1ccccc1Cl,0.0716,-1.86 (inactive),-0.0888 (inactive),-0.873 (inactive),0.414,0.112,0.252,1.01,0.0948,1.76 (inactive),0.122,4.07 (inactive),-0.442 (inactive),0.477 (inactive),-1.07 (inactive),1.21,1.35 (inactive),0.57 (inactive),2.39,1.32
